# ELG1 repair inh = inhibitors of ELG1-dependent DNA repair in HEK293T cells; hit rate 2.3% among 330,000; Potency, µM (highest dose often 46.1 µM), inactives show top-dose activity change, negative = inhibition, most hits filed as inhibitors; HEK293T ELG1-luciferase reporter, luminescence, 16 h; DNA damage induced by 5-fluorouridine; AID 504467; further: on the % scale 0 is the no-effect control and ±100 the full control effect; nearly all actives have a fitted effect of over 55% in size
#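 Reporter activity after DNA damage by 5-fluorouridine is monitored. Compound-treated cells incubate 16 hr at 37 °C, then ONE-Glo is added for 30 min before luminescence reading.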
# ELG1 genotoxic = induces genotoxicity in HEK293T cells with luciferase-tagged ELG1 | HEK293T ELG1-luciferase reporter, luminescence, 16 h | Potency, µM (doses to about 46 µM), without a hit: at the top dose activity change, positive = activation, most hits filed as activators | hit rate 1.3% among 330,000 | AID 504466; further: % of control where 0% means no effect; nearly all actives have a fitted effect of over 60% in size
#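 16 hr compound incubation (37 °C, 5% CO2) of HEK293T cells carrying luciferase-tagged ELG1; luciferase then measured by ONE-Glo luminescence after 30 min at RT.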
# FLuc counter = inhibits or activates purified firefly luciferase, miR-21 counter-screen; P08659; purified FLuc, Km substrates, luminescence inhibition; Potency, µM (doses to about 57.5 µM), for inactives: at the top dose activity change, negative = inhibition, usual class: inhibitors; hit rate 6.9% among 360,000;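 further: plate controls were vehicle for no effect and reference inhibitor for full effect; nearly all actives have a fitted effect of over 55% in size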
# Target sequence (P08659 whole entry, looked up): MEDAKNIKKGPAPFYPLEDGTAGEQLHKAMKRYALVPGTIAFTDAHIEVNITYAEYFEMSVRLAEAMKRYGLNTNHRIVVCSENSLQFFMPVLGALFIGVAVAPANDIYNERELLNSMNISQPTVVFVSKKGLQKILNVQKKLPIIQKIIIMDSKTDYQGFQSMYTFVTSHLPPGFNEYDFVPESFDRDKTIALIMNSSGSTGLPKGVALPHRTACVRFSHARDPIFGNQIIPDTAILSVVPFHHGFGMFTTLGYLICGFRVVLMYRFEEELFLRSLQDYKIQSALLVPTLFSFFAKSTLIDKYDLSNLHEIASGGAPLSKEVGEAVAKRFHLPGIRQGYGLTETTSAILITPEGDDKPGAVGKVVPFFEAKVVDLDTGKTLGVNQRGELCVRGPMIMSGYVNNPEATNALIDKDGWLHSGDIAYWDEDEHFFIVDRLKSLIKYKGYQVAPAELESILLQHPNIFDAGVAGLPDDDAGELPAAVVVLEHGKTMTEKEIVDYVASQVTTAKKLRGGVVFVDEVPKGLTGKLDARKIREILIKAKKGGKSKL
#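 Purified P. pyralis luciferase (10nM final) with 10uM D-luciferin and 10uM ATP (Km levels) in 50mM Tris acetate pH 7.5, 10mM Mg acetate, 0.01% Tween-20, 0.05% BSA; qHTS 6-point titration, ~60 µM downward; luminescence read.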
# NPC1 promoter act = NPC1 promoter activation; hit rate 2.4% among 320,000; Huh7 NPC1 promoter luciferase reporter, 24 h; Potency, µM (titrated, usually from 9.22 µM), without a hit: top-dose activation, actives largely listed as activators; further: % of control where 0% means no effect; nearly all actives have a fitted effect of over 60% in size
#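 Quantitative HTS used a cell-based reporter: Huh7 cells stably bearing the NPC1 promoter upstream of luciferase were treated with compounds for 24 h, and promoter activation was read as luminescence.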
# SMN2 splice up = increases expression of the SMN2 splice variant; HEK293 SMN2-luciferase splicing reporter, luminescence, 30-36 h; Potency, µM (top dose mostly 46.1 µM), for the others: at the highest dose activity change, positive = activation, usual class: activators; hit rate 2.8% among 210,000; AID 1458; further: % of control where 0% means no effect; nearly all actives have a fitted effect of over 55% in size
#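 qHTS luciferase splicing reporter: luminescence rises when SMN2 exon 7 is included in transfected HEK293 cells. Compound exposure lasted 30-36 h at 37C, with 4.5 mM final sodium butyrate as control, followed by a ONE-Glo read.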
# Rab9 promoter act = activators of Rab9 promoter; Potency, µM (highest dose often 9.22 µM), for the others: at the top dose activation, negative = inhibition, usual class: activators; Huh7 Rab9 promoter-luciferase reporter, luminescence, 24 h; hit rate 2.8% among 320,000; further: % of control where 0% means no effect; nearly all actives have a fitted effect of over 60% in size
#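 Luciferase signal after 10 min detection reagent at ambient indicates Rab9 promoter upregulation; stably transfected Huh7 cells were treated 24 h with compound in DMSO at 37 °C, 5% CO2.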
# * hit, by the source's call; u = inconclusive; x = no result given; [ ] = another dose, or the depositor's remark. This is a sample that favours compounds with a hit; in the whole collection about 9.2% have one here. The call rests on the fitted dose curve; in most records, active means well fitted curve in the direction sought with a large enough effect; inconclusive means small, poorly fitted or top-dose-only effect, or another doubt; inactive means no such curve, though single readings can be large; an effect the other way counts as inactive or inconclusive. Potency means the concentration at half of the fitted maximal effect.
SMILES,ELG1 repair inh,ELG1 genotoxic,FLuc counter,NPC1 promoter act,SMN2 splice up,Rab9 promoter act
ClCBr,x,x,x,x,-0.5%,x
CC(=O)Nc1ccccc1C(=O)OCC(=O)c1ccccc1Cl,u,u,9.53µM*,u,16.9%,3.55µM*
CC(=O)OC1CC[C@]2(C#N)[C@H]3CC[C@]4(C)[C@H](C5C=CC(=O)O5)CCC4(O)C3CCC2(O)C1 (some centres not stated),14.6µM*,-14.3%,0.6%,15.4%,x,-4.5%
CN1C(=O)C(=Cc2ccc(SC3CCCCC3)o2)C(=O)N(C)C1=O,15.2%,15.1%,16.9µM*,-3.7%,-12.8%,-0.9%
O=C(NCCSc1c(-c2ccc(F)cc2)[nH]c2ccccc12)c1ccc(S(=O)(=O)N2CCOCC2)cc1,x,x,3.1%,x,-36.5%,x
CC1=C(O)C(=O)C=C2C1=CC=C1[C@]2(C)CC[C@@]2(C)C3C[C@](C)(C(=O)O)CC[C@@]3(C)CC[C@@]12C (some centres not stated),x,x,x,x,-94.5%,x
CN(C)C(=O)Cl,x,x,x,x,-1.6%,x
NC[C@@H](O)CSP(=O)(O)O,x,x,x,x,-14.5%[9.22 µM],x
N#CCCCC[N+]12CN3CN(CN(C3)C1)C2,x,x,x,x,-9.6%[9.22 µM],x
O=S(=O)(O)/C(=C\c1ccccc1)c1ccccc1 (tested in a mixture with another compound),x,x,x,x,-7.4%[9.22 µM],x
CCCCn1c(N)c(C(=O)OCC2CCCO2)c2nc3ccccc3nc21 (configuration not stated),9.2µM*,-1.3%,u,0.8%,u,10.5%
O=C1CN=C(c2ccc[nH]2)c2cc(Cl)ccc2N1,8.2µM*,-18.6%,-1.1%,-7.4%,x,-9.7%
C[C@@H]1CC[C@@H]2N(C1)C[C@H]1[C@@](O)([C@H](O)C[C@]3(O)[C@H]4CC[C@H]5[C@]6(O)O[C@]4(C[C@]13O)[C@@]5(C)CC[C@@H]6O)[C@@]2(C)O,x,x,x,x,-6.8%[9.22 µM],x
CCCOC1CCCN(C(=O)CCc2nnc(Cc3cccc(C)c3)o2)C1 (configuration not stated),u,u,21.3µM*,u,x,2.82µM*
Cc1ccc(C)c(NP(=O)(Oc2ccccc2)Oc2ccccc2)c1,8.2µM*,-14.6%,1.5%,2.1%,x,-0.5%[1.84 µM]
N#CC(Cl)Cl,x,x,x,x,-4.5%,x
CC(C)c1ccc(N=Nc2c(O)[nH]c(=O)[nH]c2=O)cc1,u,u,2.39µM*,u,x,u
CCCCOCCCn1c(N)c(C(=O)OCCOC)c2nc3ccccc3nc21,u,-10.4%,2.3%,-1.5%,10.5%,-3.5%
COc1ccc(-n2nc(C(=O)NCC(=O)N3CCC4(CC3)OCCO4)c3ccccc3c2=O)cc1,u,u,1.07µM*,u,x,u
CCC[CH2][Sn]([Cl])([Cl])[Cl],x,x,x,x,5.9%,x
Cc1ccc(OP(=O)(Oc2ccc(C)cc2)N2C=Cc3ccccc3[C@H]2C#N)cc1,x,x,x,x,-10.8%[9.22 µM],x
COc1cc(C=C2C(=O)NC(=O)NC2=O)ccc1OCc1ccc([N+](=O)[O-])cc1,u,20.6µM*,9.53µM*,-6.7%,u,0.5%
CCC1C=CC=CC[C@H](C)[C@@H](O)[C@](C)(O)C(=O)[C@@H](C)[C@H](O)[C@@H](C)C(=O)[C@H](C)[C@@H](O)[C@H](C)C=CC(=O)OC2[C@@H](C)C(CC1)OC1(CC[C@@H](C)C(C[C@H](C)O)O1)[C@@H]2C (some centres not stated),11.6µM*,-35.9%,3.8%,-27.9%,x,-32.9%
CCCCC[CH2][Hg][S]C1=C2N=CNC2NC(N)=N1 (configuration not stated),x,x,x,x,-47.6%[9.22 µM],x
C[C@H]1CC[C@@]2(NC1)O[C@@H]1C[C@@H]3[C@@H]4CC=C5C[C@@H](O)CC[C@]5(C)[C@@H]4CC[C@]3(C)[C@H]1[C@@H]2C,x,x,x,x,-3.1%[9.22 µM],x
SMILES,ELG1 repair inh,ELG1 genotoxic,FLuc counter,NPC1 promoter act,SMN2 splice up,Rab9 promoter act
CCN(C[C@H]1N[C@@](CC)(C(=O)OC)[C@H]2C(=O)N(Cc3ccccc3)C(=O)[C@@H]12)S(=O)(=O)c1ccc(OC)cc1,u,-4.2%,x,x,x,x
Nc1c(C(=O)Nc2cccc(Br)c2)sc2nc3c(cc12)N1CCC3CC1,x,x,12µM*,x,-31.1%,x
O=S(=O)(NCCO)c1cc[c]([Sb])cc1,x,x,x,x,-4.5%[9.22 µM],x
Cc1ccc(C(=O)COC(=O)Cc2ccccc2)cc1,0.0%,u,0.953µM*,2.4%,x,-0.2%
CCCNC(=O)c1c(N)n(CC2CCCO2)c2nc3ccccc3nc12 (configuration not stated),u,-6.2%,-2.8%,0.7%,-14.3%,11.8%
CNC(=O)[C@@H]1C[C@H]1[C@@H](NP(=O)(c1ccccc1)c1ccccc1)c1ccccc1,x,x,x,x,12.6µM*,x
COc1ccc(CCN2CCCC(CN(C)C(=O)c3cc(C)oc3C)C2)cc1 (configuration not stated),u,18.3µM*,13.5µM*,2.51µM*,x,2.24µM*
Cc1ccc(NS(=O)(=O)c2ccc(OCC(=O)N3CCN(C)CC3)cc2)cc1,3.5%,-0.9%,1.1%,-2.5%,x,-0.5%
O=c1c2ccccc2nc(/C=C/c2ccc(O)cc2)n1-c1cccc(O)c1,u,0.3%,4.8%,-1.6%,-21.8%,-0.4%
CC12CC[C@H]3[C@@H](CCC4(O)C[C@H](O)CCC34/C=N/NC(=O)c3ccc(O)cc3)C1(O)CCC2C1=CC(=O)OC1 (some centres not stated),4.1%,-2.3%,19µM*,-1.7%,x,-4.1%
NC(N)=N/N=C/c1cn(-c2ccccc2)nc1-c1cccs1,0.0%,1.2%,4.26µM*,-0.1%,-13.5%,-3.1%
COc1ccc(-n2c(O)c(/C(C)=N/Nc3ccccc3)c(=O)[nH]c2=O)cc1,7.3µM*,5.0%,1.9%,-3.1%,x,-1.9%
O=c1nc(/C=C/c2ccc(Cl)cc2Cl)cc(C(F)(F)F)[nH]1,15.4%,-4.5%,10.7µM*,0.6%,x,-0.3%
CC(=O)N1CCN(c2ccc(OCC3CO[C@@](Cn4ccnc4)(c4ccc(Cl)cc4Cl)O3)cc2)CC1 (some centres not stated),x,x,x,x,-68.6%,x
Nc1c2c(nc3ccccc13)CCN(Cc1ccccc1)C2,-0.1%,-4.3%,23.9µM*,12.2%,x,-3.2%
COC(=O)C(Cc1ccc(N(CCCl)CCCl)cc1)N=Cc1ccccc1O (configuration not stated),18.3µM*,u,-13.5%,-34.2%,x,-49.3%
COCCOC(=O)c1c(N)n(Cc2ccccc2)c2nc3ccccc3nc12,18.4µM*,-11.5%,0.7%,-0.6%,27.4%,1.4%
CC(C)C[C@H]1C(=O)N2CCC[C@H]2[C@]2(O)O[C@](NC(=O)[C@@H]3C=C4c5cccc6[nH]c(Br)c(c56)CC4N(C)C3)(C(C)C)C(=O)N12 (some centres not stated),18.4µM*,-3.3%,1.4%,-4.7%,-65.6%,-4.2%
CC(=O)Nc1ccccc1C(=O)OCc1ccccc1F,u,u,-4.4%,15.6%,24.1%,16.8%
O=C(O)C[C@H]1OCC=C2CN3CC[C@@]45C6=CC(=O)C(=O)C([N+](=O)[O-])=C6N[C@H]4[C@H]1[C@H]2C[C@@H]35,x,x,x,x,-15.1%[9.22 µM],x
O=c1c2ccccc2nc(/C=C/c2ccc3c(c2)OCO3)n1-c1cccc(O)c1,16.4µM*,-6.0%,-0.4%,-0.7%,-28.7%,-2.1%
